# PubChem BioAssay (Tox21)
# Records with an inconclusive call do not appear. Entries that show only a call come without a potency. Calls of active or inactive are those of the source. The call rests on the fitted dose curve; in most records, active means well fitted inhibition curve with a large enough effect in the repeat runs; inconclusive means weak or mixed curves; inactive means no such curve, though single readings can be large or run the other way.
# Molecular target: Cytochrome P450 3A4 (Homo sapiens) (UniProt P08684)
# Sequence (P08684 whole entry, looked up): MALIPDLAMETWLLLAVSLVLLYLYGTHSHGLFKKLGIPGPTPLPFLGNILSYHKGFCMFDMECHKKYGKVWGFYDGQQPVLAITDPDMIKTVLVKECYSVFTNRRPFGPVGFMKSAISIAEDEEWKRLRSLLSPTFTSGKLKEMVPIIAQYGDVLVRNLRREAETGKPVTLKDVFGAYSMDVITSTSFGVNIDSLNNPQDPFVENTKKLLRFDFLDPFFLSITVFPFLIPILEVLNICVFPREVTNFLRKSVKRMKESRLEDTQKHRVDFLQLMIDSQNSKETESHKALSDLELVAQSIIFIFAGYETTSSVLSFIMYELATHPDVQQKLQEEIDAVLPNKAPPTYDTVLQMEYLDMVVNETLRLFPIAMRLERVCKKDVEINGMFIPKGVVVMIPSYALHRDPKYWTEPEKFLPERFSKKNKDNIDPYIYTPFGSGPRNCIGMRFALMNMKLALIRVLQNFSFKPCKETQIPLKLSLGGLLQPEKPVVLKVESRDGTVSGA
# Assay: Cytochrome P450 Family 3 Subfamily A Member 4 (CYP3A4) small molecule antagonists: luciferase reporter qHTS assay (AID 1671201); further: nearly all actives have a fitted effect of over 50% in size
# Conditions: P450-Glo CYP3A4 enzyme, luciferin luminescence, 1 h; series mostly up to 115 µM
# In short: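 Enzyme and proluciferin substrate are mixed with test chemicals for 10 min, then NADPH regeneration system drives turnover for 1 h at room temperature. A detection reagent halts the reaction; luminescence after 20 min gives relative activity.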
# Potency means the concentration at half of the fitted maximal effect.
row,Structure (SMILES),Potency
1,CCc1oc2ccccc2c1C(=O)c1cc(Br)c(O)c(Br)c1,inactive
2,Clc1ccc2cc3ccccc3cc2c1,inactive
3,CCCCCCCC(=O)[O-].CCCCCCCC(=O)[O-].[Zn+2],inactive
4,C=C(C)C(=O)OCC(O)COc1ccc(C(C)(C)c2ccc(OCC(O)COC(=O)C(=C)C)cc2)cc1 (stereo not given),inactive
5,Cc1cc(N)c(S(=O)(=O)O)cc1Cl,inactive
6,Oc1cccc2cc3cccc(O)c3c(O)c12,inactive
7,CCC(N)(CO)CO,inactive
8,CC1=C(/C=C/C(C)=C/C=C/C(C)=C/C=O)C(C)(C)CCC1,28.1 µM (active)
9,CCCCCCCCCCCCCC[P+](CCCC)(CCCC)CCCC (tested in a mixture with another compound),inactive
10,CCCCCCCCNC(C)C(O)c1ccc(SC(C)C)cc1 (stereo not given),inactive
11,NC(=O)CC[C@@H]1NC(=O)[C@H](Cc2ccccc2)NC(=O)[C@H](Cc2ccc(O)cc2)NC(=O)CCSSC[C@@H](C(=O)N2CCC[C@H]2C(=O)N[C@@H](CCCN=C(N)N)C(=O)NCC(N)=O)NC(=O)[C@H](CC(N)=O)NC1=O,inactive
12,NNC(=O)c1cccc(C(=O)NN)c1,3.99 µM (active)
13,CCOC(=O)O[C@H](C)OC(=O)c1ccc2c(c1)cc(C(=O)NC1CCN(C(C)C)CC1)n2Cc1cc(-c2ccc(Cl)s2)on1,5.91 µM (active)
14,CCCCCCCCCCC=O,inactive
15,CCCCCCCCCCCCCCCCCC[N+](C)(C)C,71.2 µM (active)
